Assay results as given in PubChem BioAssay (NCI).
Where “and” joins values, the source holds several entries; their conditions need not be identical. Identical values can stand only once. Compounds without any hit were thinned out: in the full panel of roughly 83,000, 20% have a hit.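 Interpretation: 100, growth as untreated; towards 0, rising growth inhibition; 0, no net growth; 0 to -100, cell death. Compounds scoring below 10 were considered active.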 Calls of active or inactive are those of the source.

Tests used:
Test in all cases: NCI-60 one-dose screen, 48 h (100 = growth as untreated, 0 = no growth, -100 = all killed)
Settings in all cases: 10 µM unless noted
[1] = test system: NCI-H23 lung
[2] = test system: NCI-H226 lung
[3] = test system: NCI-H322M lung
[4] = test system: HOP-62 NSCLC
[5] = test system: NCI-H460 lung
[6] = test system: HOP-92 NSCLC
[7] = test system: NCI-H522 lung
[8] = test system: A549/ATCC NSCLC
[9] = test system: 786-0 renal
[10] = test system: COLO 205 colon
[11] = test system: DU-145 prostate
[12] = test system: K-562 leukemia
[13] = test system: MALME-3M melanoma
[14] = test system: MDA-MB-231 breast
[15] = test system: RXF 393 renal
[16] = test system: SF-268 CNS
[17] = test system: SF-295 CNS
[18] = test system: SF-539 CNS
[19] = test system: UACC-257 melanoma
[20] = test system: M14 melanoma

Row | Structure (SMILES) | growth [1] | growth [2] | growth [3] | growth [4] | growth [5] | growth [6] | growth [7] | growth [8] | growth [9] | growth [10] | growth [11] | growth [12] | growth [13] | growth [14] | growth [15] | growth [16] | growth [17] | growth [18] | growth [19] | growth [20]
1 | Nc1c(Cl)cc2c(c1Br)C(=O)c1ccccc1C2=O | 88.2% (inactive) | 99.5% (inactive) | 96% (inactive) | 101% (inactive) | 110% (inactive) | 125% (inactive) | 91.7% (inactive) | 98.1% (inactive) | 105% (inactive) | 104% (inactive) | 121% (inactive) | 83.5% (inactive) | 132% (inactive) | 83.3% (inactive) | 110% (inactive) | 108% (inactive) | 104% (inactive) | 84.6% (inactive) | 108% (inactive) | 108% (inactive)
2 | COc1cc(NCCCCCNC(C)C)c2ncccc2c1 | 104% (inactive) and 90.3% (inactive) | 90.5% (inactive) and 94% (inactive) | 82.7% (inactive) and 104% (inactive) | 87.3% (inactive) and 92.5% (inactive) | 103% (inactive) and 117% (inactive) | 82.5% (inactive) | 92.2% (inactive) and 42% (inactive) | 101% (inactive) and 94.7% (inactive) | 94.4% (inactive) and 89.3% (inactive) | 91.7% (inactive) and 87.9% (inactive) | 111% (inactive) | 91.1% (inactive) and 104% (inactive) | 99.6% (inactive) and 125% (inactive) | 89% (inactive) and 93.1% (inactive) | 90.9% (inactive) and 92.6% (inactive) | 93.5% (inactive) | 104% (inactive) and 102% (inactive) | 91.9% (inactive) and 78.1% (inactive) | 113% (inactive) and 80.2% (inactive) | –
3 | Clc1ccc2c(c1)N(C1CCCN(Cc3ccccc3)C1)c1ccccc1S2 (stereo not given) | 61.9% (inactive) | 82.1% (inactive) | 31.1% (inactive) | 82.1% (inactive) | 25.4% (inactive) | 51.7% (inactive) | 14.9% (inactive) | 35% (inactive) | 61.8% (inactive) | 3.47% (active) | 74.1% (inactive) | 18.5% (inactive) | 78.4% (inactive) | 51.8% (inactive) | -15.7% (active) | 39.2% (inactive) | 77.6% (inactive) | 40.8% (inactive) | 55.1% (inactive) | –
4 | O=[N+]([O-])c1ccc(NC(c2ccccc2)c2ccc3cccnc3c2O)cc1 (stereo not given) | 32% (inactive) | 16.6% (inactive) | 29.8% (inactive) | 26.5% (inactive) | -16% (active) | 62.5% (inactive) | 17.9% (inactive) | 13.8% (inactive) | 18.3% (inactive) | 30.3% (inactive) | 22.5% (inactive) | 13% (inactive) | 17.2% (inactive) | 44.1% (inactive) | 43.9% (inactive) | 12.9% (inactive) | 14.5% (inactive) | 14% (inactive) | -4.88% (active) | –
5 | COCCCNC1=C(C#N)C(=O)NC(c2cccs2)S1 (stereo not given) | 104% (inactive) | 98.4% (inactive) | 95.4% (inactive) | 99.9% (inactive) | 99.2% (inactive) | 107% (inactive) | 127% (inactive) | 103% (inactive) | 106% (inactive) | 110% (inactive) | 107% (inactive) | 153% (inactive) | 104% (inactive) | 106% (inactive) | 96.9% (inactive) | 104% (inactive) | 96.4% (inactive) | 85.2% (inactive) | 111% (inactive) | –
6 | CCCCC/C(C)=N\NC(N)=S | 89.5% (inactive) | 86% (inactive) | 90.4% (inactive) | 89.8% (inactive) | 94.8% (inactive) | 93.2% (inactive) | 89.3% (inactive) | 78.4% (inactive) | 101% (inactive) | 92.8% (inactive) | 85.2% (inactive) | 58.7% (inactive) | 83.7% (inactive) | 85.9% (inactive) | 85.7% (inactive) | 88.2% (inactive) | 83.4% (inactive) | 103% (inactive) | 60% (inactive) | 74.5% (inactive)
7 | COc1cc([C@@H]2c3cc4c(cc3[C@H](O)[C@H]3COC(=O)[C@@H]23)OCO4)cc(OC)c1OC | 12.2% (inactive) and 13.6% (inactive) | 51.8% (inactive) and 45.6% (inactive) | 38.9% (inactive) and 23.5% (inactive) | 15.7% (inactive) | 4.7% (active) and -1.68% (active) | 37.5% (inactive) and -7.61% (active) | -13.6% (active) and -44.2% (active) | 12.3% (inactive) and 21.2% (inactive) | 44.1% (inactive) and -74.9% (active) | -45.7% (active) and -74.4% (active) | 27.1% (inactive) and -27.4% (active) | 8.28% (active) and 25.4% (inactive) | 7.77% (active) and 69.7% (inactive) | 36.9% (inactive) and 17.5% (inactive) | 39.6% (inactive) and 28.2% (inactive) | 27.1% (inactive) and 24.4% (inactive) | 34.1% (inactive) and -22.3% (active) | -30.4% (active) and -4.79% (active) | 18.6% (inactive) and 57.2% (inactive) | –
